Vaccinia Venus = vaccinia inhibition (Venus reporter) | Vaccinia virus Venus reporter expression, fluorescence | Potency, µM (doses to about 36.5 µM), without a hit: top-dose activity change, negative = inhibition, usual class: inhibitors | 330,000 tested, 0.46% active | AID 720580; calls by dose curve; tested in A549 cells; also: potency is read from the fitted curve at half-maximal effect; nearly all actives have a fitted effect of over 30% in size
HCMV antiviral = blocks human cytomegalovirus replication. HFF cells, HCMV-luciferase reporter, 72 h; active compounds read low. 410,000 tested, 4.5% active. activity change, negative = inhibition, % at 57.5 µM; in the data active = activity change below about -60%; inconclusive = no clear call, values can overlap the other calls; inactive = above about -39%
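Human foreskin fibroblasts infected with luciferase-reporter HCMV at MOI 1 PFU/cell, compounds at two doses. Luciferase measured 72 h post infection; normalized to buffer-only basal and Salinomycin (10uM) controls.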
VACV mCherry inh = inhibitors of vaccinia virus infection (mCherry reporter signal) | Vaccinia virus mCherry reporter infection, fluorescence | Potency, µM (titrated, usually from 36.5 µM), inactives show at the highest dose activity change, negative = inhibition, hits mostly inhibitors | 310,000 tested, 0.63% active; calls by dose curve; tested in A549 cells; also: potency is read from the fitted curve at half-maximal effect; nearly all actives have a fitted effect of over 35% in size
FMDV inh = antivirals against foot and mouth disease virus; FMDV antiviral cell-based qHTS; Potency, µM (titrated, usually from 57.9 µM), inactives show top-dose activity change, negative = inhibition, actives largely listed as inhibitors; 410,000 tested, 1.2% active; calls by dose curve; tested in HEK293T cells; also: read-out not given here; potency is read from the fitted curve at half-maximal effect; nearly all actives have a fitted effect of over 45% in size
LASV entry inh = inhibitors of Lassa virus binding or cell entry. 300,000 tested, 1.2% active. Potency, µM (series often up to 37.9 µM), for the others: at the top dose activity change, negative = inhibition, hits mostly inhibitors. Lassa virus pseudotype entry inhibition, cell reporter; calls by dose curve; tested in HEK293 cells; also: potency is read from the fitted curve at half-maximal effect; nearly all actives have a fitted effect of over 50% in size
Marburg entry inh = inhibitors of Marburg virus binding or cell entry; Marburg virus pseudotyped entry inhibition, cell reporter; Potency, µM (titrated, usually from 37.8 µM), inactives show at the highest dose activity change, negative = inhibition, actives largely listed as inhibitors; 300,000 tested, 1.8% active; AID 540276; calls by dose curve; tested in HEK293 cells; also: potency is read from the fitted curve at half-maximal effect
The depositor's hits bear a star; i = inactive; ? = inconclusive; / = no result given; ! = not confirmed by another sample; [ ] = dose if it differs, or a comment. A selection: hits, their analogues and other compounds. The true share with any hit is near 6.5%. % is scaled to controls: 0 for no effect and ±100 for the full control effect.

SMILES | Vaccinia Venus | HCMV antiviral | VACV mCherry inh | FMDV inh | LASV entry inh | Marburg entry inh
CC(C)(CCl)C(=O)Nc1ccc(C(F)(F)F)cc1 | -13% | -76* | -14% | 6% | 2% | -6%[46.1 µM]
CN1C/C(=C/c2ccc(B(O)O)cc2)C(=O)/C(=C/c2ccc(B(O)O)cc2)C1 | / | / | / | 28µM* | / | /
Oc1ccc(Cl)cc1Nc1nc(NCC2CCCO2)c2ccccc2n1 (configuration not stated) | / | -13 | / | 28µM* | / | /
CCN(CC)S(=O)(=O)c1ccc(OC)c(NC(=O)CCS(=O)(=O)Cc2ccccc2)c1 | -13% | -69* | -19% | -12% | ? | -1%
COc1cccc(/C=C2\SC(=S)N(CCCC(=O)Nc3ccc(C(=O)O)cc3)C2=O)c1 | 17% | -80* | 0% | 21% | 0%[46.1 µM] | -1%[46.1 µM]
CC(C)Oc1cccc(C(=O)C2CCCN(C(=O)c3cc(C4CC4)[nH]n3)C2)c1 (configuration not stated) | / | ? | / | -17% | / | /
COc1ccc(S(=O)(=O)N2CCOC2CNC(=O)C(=O)NCCc2c[nH]c3ccccc23)cc1 (configuration not stated) | -18% | -2 | -10% | 22µM* | ? | -10%
CCCCCOc1ccc2oc(=O)c3c(c2c1)CCCN3C(=O)CN1CCCC(C(=O)OCC)C1 (configuration not stated) | ? | -10 | ? | ? | 9.2µM* | ?
O=C(Nc1ccn(Cc2c(F)c(F)cc(F)c2F)n1)c1ccc(COc2ccccc2Cl)cc1 | ? | -71* | -24% | -16% | ? | ?
COc1ccc(S(=O)(=O)N2CCOC2CNC(=O)C(=O)NCCc2c[nH]c3ccccc23)cc1C (configuration not stated) | ? | 27 | ? | ? | ? | ?
CCn1c(CNC(=O)c2ccco2)nnc1SCC(=O)c1ccccc1 | -1% | -62* | -1% | 6% | / | /
Cc1ccc2[nH]c(C)c(/C=N/Nc3nc4ccccc4s3)c2c1 | / | 56 | / | -21% | 3% | ?
CC(=O)Nc1ccc(OCCOc2ccc([N+](=O)[O-])cc2)cc1 | -15% | -72* | i | -14% | / | /
NC(N)=N/N=C/c1ccc(N(c2ccccc2)c2ccccc2)cc1 | 10µM* | -98* | ? | 32µM* | / | /
COc1ccc(/C=C2\CCc3ccccc3C2=O)cc1OC | ? | ? | 7.9µM* | 15% | 1% | -11%
CC1Sc2ccc(C(=O)Nc3ncccc3O)cc2NC1=O (configuration not stated) | -13% | 38 | -27% | -7% | ? | 10µM*
Cc1cccc2c1-c1sc(C(=O)NCCCN3CCN(c4cccc(Cl)c4)CC3)cc1CO2 | -16% | -75* | -11% | -32% | ? | ?
COc1ccc(Cc2[nH]n3c(=O)cc(C(C)C)nc3c2-c2ccccc2)cc1 | -19% | -73* | ? | ? | ? | 13µM*
Cc1ccc(CN(Cc2ccco2)C(=O)c2ccccc2Br)o1 | -17% | -26 | 5% | -24% | 0%[46.1 µM] | -8%[46.1 µM]
CSc1ccc(CN(C)C(C)C(=O)NCC2CCCCC2)cc1 (configuration not stated) | -7% | 2 | -21% | -6% | 16%[46.1 µM] | 11µM*
COc1ccccc1C(=O)NCCC(=O)N1CCN(c2ccc(C(F)(F)F)cn2)CC1 | -10% | -85* | -10% | ? | 10% | -26%[46.1 µM]
COc1cc(C)c(C2NC(=O)c3ccccc3N2)cc1C (configuration not stated) | -29% | 60 | ? | 6% | ? | -6%
COCCNCC(=O)Nc1ccc(C)c(S(=O)(=O)N2CCCCC2)c1 | -9% | -5 | -6% | 2% | 2% | 0%[14.2 µM]
CCN1C(=O)[C@@H]2[C@H]3[C@H](O)[C@H](O)CC(=NOC[C@@H](C)[C@H](OCc4ccccc4)C(C)C)[C@@H]3CC[C@H]2C1=O | / | / | / | / | 13%[14.3 µM] | 1%[14.2 µM]
CC1CCN(c2ccc(-c3cccs3)nn2)CC1 | -20% | -66* | i | 7.9µM* | / | /
SMILES | Vaccinia Venus | HCMV antiviral | VACV mCherry inh | FMDV inh | LASV entry inh | Marburg entry inh
O=C(NCc1ccc(F)cc1)c1ccc2c(c1)nc1n2CCCCC1 | -18% | 44 | -22% | 37% | 18%[46.1 µM] | /
COc1ccc(-c2nccc3[nH]nc(-c4ccccc4)c23)cc1 | / | -19 | / | / | / | /
CCc1nc(N=Nc2c(O)[nH]c3ccccc23)c2c3c(sc2n1)CCC3 | 10µM* | ? | 16µM* | 9% | -1% | -13%
CC1CC(C)CN(c2ncc3c(n2)CC(c2ccc(Cl)cc2)CC3=O)C1 (configuration not stated) | / | 11 | / | 11% | -17% | 10%
O=C(CN1CCOCCOCCOCC1)Nc1ccccc1 | -4% | 41 | i | / | 11% | 5%
COc1ccc(OC)c(C(c2nnnn2Cc2ccccc2)N2CCC(C(N)=O)CC2)c1 (configuration not stated) | 17% | 9 | / | 8% | -22% | -17%
Cc1ccc(NC(=O)C2CCN(S(=O)(=O)c3cc([N+](=O)[O-])ccc3Cl)CC2)nc1 | / | -30 | / | ? | / | /
COc1ccc(F)c(CN2CCOc3ccc(CN4CCCCC4CO)cc3C2)c1 (configuration not stated) | -8% | / | -15% | 0% | / | /
Cc1ccc(/C=C/C(O)=C2/C(=O)N(C)C3(C)CC2c2ccccc2O3)cc1 (configuration not stated) | ? | -98* | ? | 14µM* | -12% | ?
O=C1[C@H]2[C@@H]3[C@@H](O)[C@H](O)CC(=NOCc4ccccc4)[C@H]3CC[C@H]2C(=O)N1C[C@@H]1CCCO1 | / | / | / | / | / | -7%[14.2 µM]
COC(=O)c1ccc(/C=N/NC(=O)CNc2cccc(C)c2)cc1 | -1% | -6 | -1% | -4% | ? | 3%[46.1 µM]
O=C(NCc1cccc(Cl)c1)O[C@H]1CC[C@@]23CCCN2C(=O)CCC[C@H]3[C@H]1Cc1ccccc1 | / | 0 | / | / | / | /
CCc1noc(C)c1C(=O)Nc1ccc(C)c(S(=O)(=O)N2CCCCCC2)c1 | -21% | -38 | -8% | 28µM* | -28% | ?
Cc1cc(C)cc(C(=O)NCC(c2ccc(N(C)C)cc2)N2CCCC2)c1 (configuration not stated) | -17% | -36 | -5% | -21% | ? | /
CCc1c(N)nc(N)nc1Nc1ccc(C)c(C)c1 | -21% | -33 | ? | ? | 2%[46.1 µM] | ?
Cc1ccc2ncc(C(=O)Nc3cccc(C(F)(F)F)c3)c(=O)n2c1 | 0% | 15 | -12% | 10% | / | 5%[46.1 µM]
